Sampled rows, rich in hits. Any-hit rate of the full collection: about 2.8%.
KDM5B inhibitor – inhibitors of human KDM5B histone demethylase. Q9UGL1. KDM5B demethylase, FDH-coupled NADH fluorescence (FDH is formaldehyde dehydrogenase). Potency, µM (highest dose often 57.7 µM), hits mostly inhibitors. 220,000 tested, 2.6% active; active = well fitted inhibition curve with a large enough effect; inconclusive = small, poorly fitted or top-dose-only effect; inactive = no such curve, though single readings can be large or run the other way; note: nearly all actives have a fitted effect of over 70% in size
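qHTS format, multiple compound concentrations. Buffer 50 mM HEPES pH 7.5/0.01% Tween-20; 200 nM KDM5BΔAP final; 10 min compound preincubation; substrate-mix levels 12.5 µM peptide, 25 µM α-KG, 0.25 mM NAD⁺; 30 min RT; ΔRFU.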
IP6K1 inh – IP6K1 kinase inhibition. IP6K1 kinase, ADP-Glo luminescence, 2 h; hits give low values. activity change, % (series mostly up to about 58 µM). 140,000 tested, 0.81% active; in the data active = activity change below about -25%
Target sequence (Q92551 whole entry, looked up): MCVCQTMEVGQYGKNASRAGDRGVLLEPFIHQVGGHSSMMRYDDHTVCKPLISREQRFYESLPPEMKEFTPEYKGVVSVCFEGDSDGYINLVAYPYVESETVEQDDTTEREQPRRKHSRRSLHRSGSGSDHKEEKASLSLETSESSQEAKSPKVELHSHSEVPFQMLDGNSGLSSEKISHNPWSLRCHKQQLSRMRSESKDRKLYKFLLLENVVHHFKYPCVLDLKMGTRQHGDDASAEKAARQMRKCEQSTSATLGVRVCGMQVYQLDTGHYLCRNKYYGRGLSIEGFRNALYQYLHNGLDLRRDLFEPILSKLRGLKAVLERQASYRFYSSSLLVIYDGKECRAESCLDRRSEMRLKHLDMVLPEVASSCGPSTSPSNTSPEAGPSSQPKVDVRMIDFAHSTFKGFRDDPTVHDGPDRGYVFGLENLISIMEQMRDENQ
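ADP-Glo luminescence measures ADP made by human IP6K1 during a 2 h RT reaction with ATP/IP6 (mix at 1.3 mM/130 uM); top library doses 57.5 and 19.1 uM final.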
Each line names hits and unclear results; the compound was inactive in the other large screens.

Cc1ccc(-c2ccc3nnc(CNC(=O)c4cccc5[nH]ccc45)n3n2)cc1C	KDM5B inhibitor 35µM
C[C@]1(CO)[C@H]2Cc3sc(NC(=O)c4ccc(F)cc4)nc3[C@@H](CC(=O)O)[C@]2(C)CC[C@H]1O	none
Cc1nnc2ccc(N3CCN(C(=O)c4ccc(Cl)cc4)CC3)nn12	none (no result: KDM5B inhibitor)
COc1ccc(CNC(=O)CCS(=O)(=O)c2cc3c4c(c2)CCN4C(=O)CC3)cc1	none
COc1ccccc1-c1nc(C(=O)N2CCCC2)n2ccncc12	KDM5B inhibitor inconclusive
COc1cc2ncnc(N3CC4CCC(C3)N4CC(F)(F)F)c2cc1OC	none
CN(C)c1ccc(C(=O)N2CCN(C(=O)c3ccc(N(C)C)cc3)[C@H](C(=O)N[C@H](Cc3c[nH]c4ccccc34)C(N)=O)C2)cc1	KDM5B inhibitor 28.2µM
COC(=O)CNC(=O)c1nc(-c2ccccc2OC)c2cnccn12	KDM5B inhibitor 100µM
Cn1ncc2c(C(=O)Nc3ccccc3F)cc(-c3cccc(F)c3)nc21	none (no result: KDM5B inhibitor)
O=C(NC1CCCCC1)c1ccc2nnc(-c3ccoc3)n2c1	none (no result: KDM5B inhibitor)
COC(=O)CNC(=O)c1c(C)nc2cnccn12	none (no result: KDM5B inhibitor)
COc1ccc(Cc2nc3nccc(-c4cccc(OC)c4)n3n2)cc1	KDM5B inhibitor 20µM
Cc1cc(=O)[nH]c(NCCNc2nccc(-c3cccnc3)n2)n1	KDM5B inhibitor 31.6µM
O=C(NC1CC1)c1ccc2nnc(-c3ccc(F)cc3)n2c1	KDM5B inhibitor 126µM
COC(=O)CNC(=O)c1nc(-c2ccsc2)c2cnccn12	KDM5B inhibitor 39.8µM
O=C(NCc1cccc(C(F)(F)F)c1)c1ccc2nnc(-c3ccc(OC(F)(F)F)cc3)n2c1	none (no result: KDM5B inhibitor)
CCCc1noc(-c2ccn3c(CNC(=O)c4cccc(C)c4)nnc3c2)n1	none
Cc1ccc(Nc2ccnc(N3CCCC(C(=O)NCc4ccccc4F)C3)n2)cc1 (centres undefined)	none (no result: KDM5B inhibitor)
Cc1ccc2c(CN3CCN(c4ccccc4)CC3)cc(=O)oc2c1C	none (no result: IP6K1 inh)
Cc1ccc(Nc2ccnc(N3CCCC3C(=O)NCCCc3ccccc3)n2)cc1 (centres undefined)	none (no result: KDM5B inhibitor)
O=C(NC1CCCC1)c1ccc2nnc(-c3cncc(Cl)c3)n2c1	KDM5B inhibitor 100µM
CC/C(C)=C/C(=O)OC1C(OC2(C)CCC3C(C4C(C)CCC42)C3(C)C)OC(C)C(O)C1O (centres undefined)	none (no result: KDM5B inhibitor)
CCc1nc2c(c(-c3ccc(Cl)cc3)n1)CCN(Cc1ccc(C#N)cc1)CC2	KDM5B inhibitor inconclusive
COc1ccc(Cc2nc3nccc(-c4cccnc4)n3n2)cc1	none
CN1C(=O)N[C@@H](Cc2c[nH]c3c(Cl)cccc23)C1=O	none (no result: KDM5B inhibitor)
COc1ccccc1C(=O)NCc1nnc2c(-c3nc(C(C)C)no3)cccn12	KDM5B inhibitor inconclusive
Cc1cc(C)cc(NC(=O)Cn2ccn3nc4c(c3c2=O)CCCC4)c1	KDM5B inhibitor 35µM
CCN1CC(CNc2nccc(-c3c(C)nn(C)c3C)n2)CC1=O (centres undefined)	KDM5B inhibitor 28.2µM
COCc1noc(CCNc2cc(C)nc(-c3ccccc3O)n2)n1	KDM5B inhibitor 22µM
CCNC(=O)[C@@H]1CCCN1C(=O)[C@H](CCCN=C(N)N)NC(=O)[C@H](CC(C)C)NC(=O)[C@@H](C)NC(=O)[C@H](Cc1ccc(O)cc1)NC(=O)[C@H](CO)NC(=O)[C@H](Cc1c[nH]c2ccccc12)NC(=O)[C@H](Cc1cnc[nH]1)NC(=O)[C@@H]1CCC(=O)N1	none (no result: KDM5B inhibitor)
CCOc1ccccc1N1CC(c2nc3ccccc3n2CCOc2ccc(OC)cc2)CC1=O (centres undefined)	KDM5B inhibitor inconclusive
COc1ccc(CN[C@@H]2C=C[C@@H](c3c(C)nn(-c4ccccc4)c3C)C2)cc1	KDM5B inhibitor inconclusive
O=C(NC1CCCN(c2ccnc3ccnn23)C1)c1ccc2c(c1)OCO2 (centres undefined)	none (no result: KDM5B inhibitor)
CC(C)(C)c1ccc(C(=O)Nc2nc3c(s2)C[C@@H]2[C@](C)(CO)[C@H](O)CC[C@@]2(C)[C@@H]3CC(=O)N2CCOCC2)cc1	KDM5B inhibitor 28µM
CC(C)(Oc1nn(CC2CCOCC2)c2ccccc12)C(=O)NC1CCOCC1	KDM5B inhibitor 35µM
CC(C)c1nc2c(c(-c3ccc(Cl)cc3)n1)CCN(Cc1cccc3ccccc13)CC2	KDM5B inhibitor 56µM
Cn1cnc2ccc(-c3ccsc3)nc2c1=O	KDM5B inhibitor 35µM
N#Cc1ccccc1CNc1ccc(Cl)cc1F	none (no result: IP6K1 inh)
Cc1cc(C)cc(-c2ccc(CN3CCCC(NC(=O)Cc4ccccn4)C3)cc2)c1 (centres undefined)	none (no result: KDM5B inhibitor)
COc1cc(Cl)ccc1C(=O)N[C@@H]1CN(c2ncccn2)C[C@H]1CN(C)C	KDM5B inhibitor 28µM
CC(C)Oc1ccc(CNC(=O)c2noc(-c3ccc[nH]c3=O)n2)cc1	none
CCOC(=O)[C@H]1C[C@]2(CCCCN(CCOC)C2=O)N(C(=O)Cc2cccs2)[C@H]1c1ccco1	none (no result: KDM5B inhibitor)
O=C(c1cccs1)N(Cc1cccc2[nH]ccc12)C1CC1	none (no result: IP6K1 inh)
COc1ccc(Cc2nc3nccc(-c4cc(OC)c(OC)c(OC)c4)n3n2)cc1	KDM5B inhibitor 14µM
COc1ccc(OC)c(NC(=O)Cn2ccn3nc(-c4ccccc4)c(CO)c3c2=O)c1	KDM5B inhibitor inconclusive
CCc1nc2nc(C)c(NS(=O)(=O)c3ccc(F)cc3)c(=O)n2[nH]1	none (no result: IP6K1 inh)
COc1ccc(-c2ccc3c(c2)C(=O)N2CC[C@H](NC(=O)CCC(=O)O)[C@H]2C(=O)N3)cc1	KDM5B inhibitor 20µM
O=C(Cn1ccn2nc(-c3ccc(F)cc3)c(CO)c2c1=O)NCc1ccccc1Cl	KDM5B inhibitor 28µM
COCC(C)n1c(COc2ccccc2F)nnc1SCC(=O)OC(C)(C)C (centres undefined)	none (no result: IP6K1 inh)
CCCN1CCN(C(=O)c2ccc3c(c2)n(CC)c(=O)c2ccnn23)CC1	KDM5B inhibitor inconclusive
CCNc1ncnc2sc3c(c12)CCN(C(=O)COC)C3	KDM5B inhibitor 35.5µM
O=C(NC1CCCC1)c1ccc(-c2ccc(N3CCCCC3)nc2)cc1	KDM5B inhibitor 11µM
O=C(NC1CC1)c1ccc2nnc(C3CC3)n2c1	KDM5B inhibitor 100µM
O=C(NC1CCCN(c2ccc3nnc(-c4ccccc4)n3n2)C1)c1ccc(Cl)cc1 (centres undefined)	none (no result: KDM5B inhibitor)
Cn1ncc2c(Nc3ccccc3)nc(NC3CCCC3)nc21	none (no result: IP6K1 inh)
Cc1c(-c2ccc(F)cc2)[nH]c2ccc(CNC(=O)c3cnn(C)c3)cc12	KDM5B inhibitor 32µM
Cn1ncc2c(C(=O)Nc3cccc(Cl)c3)cc(-c3cccc(F)c3)nc21	none (no result: KDM5B inhibitor)
Cc1ccc(NC(=O)COC(=O)c2ccc3ccccc3n2)c(C)c1	none (no result: IP6K1 inh)
O=[S+]([O-])(c1ccccc1)c1nnn2c1nc(N1CCC(F)CC1)c1ccccc12	KDM5B inhibitor inconclusive
C[C@@H](O)[C@H](N)C(=O)NCc1nc(-c2cccc(F)c2)c(-c2ccccn2)[nH]1	KDM5B inhibitor inconclusive
CC(C)n1cc2cc(C(=O)NCc3ccccc3F)sc2c1	KDM5B inhibitor inconclusive
CCC(C)NC(=O)c1cc(C2CC2)nc2ccccc12 (centres undefined)	none (no result: IP6K1 inh)
Cc1cccn2c(=O)c(C(=O)NCCc3ccc(Cl)cc3)cnc12	KDM5B inhibitor inconclusive
O=C(COc1ccccc1-n1cnnc1)NC1CCCc2c1[nH]c1ccccc21 (centres undefined)	none
Cc1ccc(-n2nc(-c3c(C)nc4scc(CC(=O)NCc5ccco5)n4c3=O)cc2C)cc1	KDM5B inhibitor inconclusive

Compound activity (PubChem)
